# From article PMC7862700, “An all-to-all approach to the identification of sequence-specific readers for epigenetic DNA modifications on cytosine”
# Key:
# Experiment in all cases: DAPPL (digital affinity profiling via proximity ligation, sequencing); 10 mM Tris-HCl pH 7.5, 50 mM NaCl, 1 mM DTT, 4% glycerol, room temperature, 30 min; GST-TFs on glutathione beads, 16-mer random dsDNA library, 0.1% formaldehyde crosslink after washing; high values mean tight binding
# Conditions in all cases: protein: recombinant; tags: N-terminal GST; dsDNA, one strand shown
# FLI1 = biological target: T1, FLI1 (Homo sapiens, UniProt Q01543 1-452)
# T1 sequence: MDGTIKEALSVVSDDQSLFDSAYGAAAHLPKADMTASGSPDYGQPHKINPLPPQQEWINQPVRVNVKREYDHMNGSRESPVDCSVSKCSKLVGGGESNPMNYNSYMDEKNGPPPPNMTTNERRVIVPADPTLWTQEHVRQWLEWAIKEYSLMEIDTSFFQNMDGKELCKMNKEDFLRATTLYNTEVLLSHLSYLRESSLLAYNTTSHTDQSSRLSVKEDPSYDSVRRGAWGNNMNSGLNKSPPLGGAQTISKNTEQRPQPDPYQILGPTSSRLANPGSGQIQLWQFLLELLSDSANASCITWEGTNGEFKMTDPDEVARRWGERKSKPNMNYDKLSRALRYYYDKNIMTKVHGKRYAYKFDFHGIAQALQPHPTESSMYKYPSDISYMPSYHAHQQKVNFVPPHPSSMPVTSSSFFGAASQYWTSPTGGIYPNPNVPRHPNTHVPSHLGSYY
# Summary of the method: (§1)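 Pools of DNA-barcoded human transcription factors, expressed in yeast as GST fusions on glutathione beads and combined with a tag-only sample, were incubated with 200 nmole of a 16-mer random double-stranded DNA library. Incubation took 30 min at room temperature in Tris/NaCl/DTT/glycerol buffer and was followed by washing, 0.1% formaldehyde crosslinking, proximity ligation (BsaI/T4 ligase, 1 h, 37 °C), PCR amplification and sequencing on an Illumina NextSeq500. Binding signal is the ratio of a hexamer's read frequency for a factor to its frequency for the tag-only sample.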
# ELK1 = biological target: T2, ELK1 (Homo sapiens, UniProt P19419 1-428)
# T2 sequence: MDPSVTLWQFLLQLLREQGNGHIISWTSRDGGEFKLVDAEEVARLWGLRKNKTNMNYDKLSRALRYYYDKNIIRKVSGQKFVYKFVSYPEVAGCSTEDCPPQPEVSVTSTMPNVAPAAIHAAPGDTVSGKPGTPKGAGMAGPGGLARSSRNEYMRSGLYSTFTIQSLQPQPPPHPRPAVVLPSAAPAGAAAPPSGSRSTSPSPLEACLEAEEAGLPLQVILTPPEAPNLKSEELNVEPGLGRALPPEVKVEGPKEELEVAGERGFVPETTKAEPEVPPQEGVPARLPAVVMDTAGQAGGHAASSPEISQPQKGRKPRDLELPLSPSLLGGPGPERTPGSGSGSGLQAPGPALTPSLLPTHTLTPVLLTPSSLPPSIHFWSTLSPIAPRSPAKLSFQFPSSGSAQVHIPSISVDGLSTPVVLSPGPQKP
# Summary of the method: as §1
# GABPA = biological target: T3, GABPA (Homo sapiens, UniProt Q06546 1-454)
# T3 sequence: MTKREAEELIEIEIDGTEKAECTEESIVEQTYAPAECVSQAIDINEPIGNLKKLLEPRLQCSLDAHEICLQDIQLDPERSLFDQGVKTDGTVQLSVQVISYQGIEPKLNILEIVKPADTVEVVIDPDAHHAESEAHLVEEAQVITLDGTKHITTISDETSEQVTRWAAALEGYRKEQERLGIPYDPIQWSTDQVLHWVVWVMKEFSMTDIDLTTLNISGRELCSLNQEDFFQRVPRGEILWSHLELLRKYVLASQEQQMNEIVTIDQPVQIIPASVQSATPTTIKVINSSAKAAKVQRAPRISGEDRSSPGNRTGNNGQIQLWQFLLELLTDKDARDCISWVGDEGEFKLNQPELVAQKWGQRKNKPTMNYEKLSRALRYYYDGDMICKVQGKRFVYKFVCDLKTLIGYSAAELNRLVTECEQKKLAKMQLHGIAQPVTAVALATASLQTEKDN
# Summary of the method: as §1
# ERG = biological target: T4, ERG (Homo sapiens, UniProt P11308 1-479)
# T4 sequence: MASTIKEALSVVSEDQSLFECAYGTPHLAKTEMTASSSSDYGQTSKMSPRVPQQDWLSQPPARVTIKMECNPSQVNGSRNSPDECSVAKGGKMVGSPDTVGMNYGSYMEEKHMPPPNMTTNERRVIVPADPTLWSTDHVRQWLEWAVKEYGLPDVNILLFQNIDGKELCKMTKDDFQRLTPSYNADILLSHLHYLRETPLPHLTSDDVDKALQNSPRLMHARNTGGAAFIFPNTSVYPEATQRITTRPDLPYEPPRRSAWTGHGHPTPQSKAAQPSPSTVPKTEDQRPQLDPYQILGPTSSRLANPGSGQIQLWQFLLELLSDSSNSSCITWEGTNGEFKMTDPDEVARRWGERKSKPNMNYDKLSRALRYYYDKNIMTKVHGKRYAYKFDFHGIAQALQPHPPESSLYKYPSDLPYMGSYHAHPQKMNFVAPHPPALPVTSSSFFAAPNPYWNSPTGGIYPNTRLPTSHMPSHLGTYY
# Summary of the method: as §1
# ELF1 = ELF1 (Homo sapiens, UniProt P32519 1-619)
# Chain of ELF1 (P32519 whole entry): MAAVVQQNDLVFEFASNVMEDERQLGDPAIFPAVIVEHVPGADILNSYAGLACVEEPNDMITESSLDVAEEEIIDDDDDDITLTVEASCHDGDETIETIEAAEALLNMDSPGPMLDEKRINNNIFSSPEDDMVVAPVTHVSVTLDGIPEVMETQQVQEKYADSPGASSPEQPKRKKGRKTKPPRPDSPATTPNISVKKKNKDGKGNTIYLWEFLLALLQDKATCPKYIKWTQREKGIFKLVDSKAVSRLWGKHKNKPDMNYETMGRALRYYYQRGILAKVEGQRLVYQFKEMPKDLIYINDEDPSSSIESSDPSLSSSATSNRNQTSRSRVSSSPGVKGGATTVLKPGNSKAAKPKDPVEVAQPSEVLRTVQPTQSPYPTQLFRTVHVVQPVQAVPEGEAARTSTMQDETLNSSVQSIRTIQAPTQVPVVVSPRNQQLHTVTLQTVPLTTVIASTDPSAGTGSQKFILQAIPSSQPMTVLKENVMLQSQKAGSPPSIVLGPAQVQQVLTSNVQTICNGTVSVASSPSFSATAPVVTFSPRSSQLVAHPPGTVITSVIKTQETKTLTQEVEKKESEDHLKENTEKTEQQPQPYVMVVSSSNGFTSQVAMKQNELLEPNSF
# Summary of the method: as §1
# EHF = biological target: T5, EHF (Homo sapiens, UniProt Q9NZC4 1-300)
# T5 sequence: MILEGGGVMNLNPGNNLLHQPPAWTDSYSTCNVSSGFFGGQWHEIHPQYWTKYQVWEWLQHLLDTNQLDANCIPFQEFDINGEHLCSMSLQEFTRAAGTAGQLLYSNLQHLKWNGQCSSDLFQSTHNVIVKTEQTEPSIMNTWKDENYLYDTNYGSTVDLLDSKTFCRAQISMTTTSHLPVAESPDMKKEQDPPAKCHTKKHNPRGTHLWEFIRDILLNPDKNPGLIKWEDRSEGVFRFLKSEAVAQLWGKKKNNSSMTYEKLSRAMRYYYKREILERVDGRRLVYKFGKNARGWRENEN
# Summary of the method: as §1
# SPI1 = SPI1 (Homo sapiens, UniProt P17947 1-270)
# Summary of the method: as §1
# SPIB = SPIB (Homo sapiens, UniProt Q01892 1-262)
# Chain of SPIB (Q01892 whole entry): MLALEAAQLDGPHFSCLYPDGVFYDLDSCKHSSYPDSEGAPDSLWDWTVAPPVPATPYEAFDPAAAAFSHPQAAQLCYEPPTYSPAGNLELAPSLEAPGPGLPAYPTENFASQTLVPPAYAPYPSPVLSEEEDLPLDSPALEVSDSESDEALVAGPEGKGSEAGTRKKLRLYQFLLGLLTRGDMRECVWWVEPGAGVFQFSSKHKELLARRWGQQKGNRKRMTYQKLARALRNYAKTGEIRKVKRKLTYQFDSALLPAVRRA
# Summary of the method: as §1
# ELK3 = biological target: T6, ELK3 (Homo sapiens, UniProt P41970 1-407)
# T6 sequence: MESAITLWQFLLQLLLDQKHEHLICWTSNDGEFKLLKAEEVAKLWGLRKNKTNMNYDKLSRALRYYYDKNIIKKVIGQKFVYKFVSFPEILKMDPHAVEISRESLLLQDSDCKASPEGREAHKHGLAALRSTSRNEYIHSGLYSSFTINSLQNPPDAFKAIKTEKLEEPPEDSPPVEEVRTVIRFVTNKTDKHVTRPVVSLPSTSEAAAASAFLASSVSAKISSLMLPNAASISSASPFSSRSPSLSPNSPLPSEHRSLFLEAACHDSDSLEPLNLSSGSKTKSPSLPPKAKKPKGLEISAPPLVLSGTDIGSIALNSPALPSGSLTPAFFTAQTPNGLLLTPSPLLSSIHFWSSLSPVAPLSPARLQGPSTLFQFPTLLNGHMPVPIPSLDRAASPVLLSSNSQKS
# Summary of the method: as §1
sequence,measurement,setting,value
TGCTCG,binding signal,FLI1,"1.3 fold enrichment (6-mer frequency, TF over GST control)"
same,binding signal,ELK1,"1.2 fold enrichment (6-mer frequency, TF over GST control)"
same,binding signal,GABPA,"1.21 fold enrichment (6-mer frequency, TF over GST control)"
same,binding signal,ERG,"1.17 fold enrichment (6-mer frequency, TF over GST control)"
same,binding signal,ELF1,"1.18 fold enrichment (6-mer frequency, TF over GST control)"
same,binding signal,EHF,"1.17 fold enrichment (6-mer frequency, TF over GST control)"
same,binding signal,SPI1,"1.35 fold enrichment (6-mer frequency, TF over GST control)"
same,binding signal,SPIB,"1.27 fold enrichment (6-mer frequency, TF over GST control)"
same,binding signal,ELK3,"1.04 fold enrichment (6-mer frequency, TF over GST control)"
